BAZ2B block = qHTS Assay for Inhibitors of BAZ2B. Bromodomain adjacent to zinc finger domain protein 2B (Homo sapiens), Q9UIF8. AlphaScreen BAZ2B-H3K14Ac peptide displacement. Potency, µM (series often up to 114 µM), for the others: at the highest dose activity change, negative = inhibition, actives largely listed as inhibitors. 360,000 tested, 4.4% active. AID 504333, 2011; further: on the % scale 0 is the no-effect control and ±100 the full control effect; nearly all actives have a fitted effect of over 60% in size
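AlphaScreen luminescence quantifies BAZ2B engagement of H3K14Ac peptide; the protein and biotinylated peptide are both at 50 nM final, buffer PBS pH 7.4 with 0.01% Tween-20, all steps at room temperature.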
Sfp PPTase inh = qHTS Assay for Inhibitors of Bacillus subtilis Sfp phosphopantetheinyl transferase (PPTase). Potency, µM, inactives show largest response in the series, negative = inhibition, actives largely listed as inhibitors. Biochemical Sfp PPTase activity, qHTS. 4'-phosphopantetheinyl transferase ffp (Bacillus subtilis), Q9F4F7. 310,000 tested, 3.5% active;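 further: the enzyme is Sfp with the accession as filed and its product quenches rhodamine fluorescence; 0% = enzyme reaction without inhibitor and -100% = no enzyme wells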
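Buffer: 50 mM Hepes-Na pH 7.6, 10 mM MgCl2, 0.01% Nonidet P-40, 0.01% BSA. Enzyme 15 nM, pre-exposed to compound 15 min; substrates then added and fluorescence change tracked over 30 min.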
HP1b binding inh = HTS for Inhibitors of HP1-beta Chromodomain Interactions with Methylated Histone Tails | AlphaScreen HP1-beta / biotin-H3K9me3 peptide binding | 390,000 tested, 0.56% active | Chromobox protein homolog 1 (Homo sapiens), P83916 | AID 540317, 2011 | Potency, µM (doses to about 114 µM), for inactives: top-dose activity change, negative = inhibition, most hits filed as inhibitors; further: nearly all actives have a fitted effect of over 70% in size
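HP1-beta protein (50 nM final) preincubated 30 min at room temperature with biotinylated H3(1-18)K9me3 peptide (50 nM) in PBS pH 7.4, 0.01% Tween-20, then compound added for 30 min. AlphaScreen streptavidin donor/nickel chelate acceptor beads (10 ug/mL final), 30 min dark, luminescence read.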
G9a block = qHTS Assay for Inhibitors of Histone Lysine Methyltransferase G9a | 350,000 tested, 8.8% active | Potency, µM (highest dose often 102 µM), for the others: at the highest dose activity, negative = inhibition, most hits filed as inhibitors | AID 504332, 2011 | G9a H3K9 monomethylation, AlphaScreen, 2 h; further: on the % scale 0 is the no-effect control and ±100 the full control effect; nearly all actives have a fitted effect of over 75% in size
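Quantitative HTS format: methyltransferase activity on a biotin-tagged H3K9 peptide is measured by AlphaScreen, using a rabbit anti-monomethyl-H3K9 antibody with streptavidin donor and anti-IgG acceptor beads. Final levels are 20 nM enzyme, 500 nM peptide, 20 uM SAM; 2 h RT.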
12-LOX inh = Primary qHTS assay for inhibitors of human arachidonate 12S-lipoxygenase (ALOX12): Round 2. Polyunsaturated fatty acid lipoxygenase ALOX12 (Homo sapiens), P18054. purified 12hLO, xylenol orange hydroperoxide absorbance. Potency, µM (series often up to 108 µM), for inactives: top-dose activity change, negative = inhibition, actives largely listed as inhibitors. 580,000 tested, 1.1% active; further: on the % scale 0 is the no-effect control and ±100 the full control effect
Target sequence (P18054 whole entry, looked up): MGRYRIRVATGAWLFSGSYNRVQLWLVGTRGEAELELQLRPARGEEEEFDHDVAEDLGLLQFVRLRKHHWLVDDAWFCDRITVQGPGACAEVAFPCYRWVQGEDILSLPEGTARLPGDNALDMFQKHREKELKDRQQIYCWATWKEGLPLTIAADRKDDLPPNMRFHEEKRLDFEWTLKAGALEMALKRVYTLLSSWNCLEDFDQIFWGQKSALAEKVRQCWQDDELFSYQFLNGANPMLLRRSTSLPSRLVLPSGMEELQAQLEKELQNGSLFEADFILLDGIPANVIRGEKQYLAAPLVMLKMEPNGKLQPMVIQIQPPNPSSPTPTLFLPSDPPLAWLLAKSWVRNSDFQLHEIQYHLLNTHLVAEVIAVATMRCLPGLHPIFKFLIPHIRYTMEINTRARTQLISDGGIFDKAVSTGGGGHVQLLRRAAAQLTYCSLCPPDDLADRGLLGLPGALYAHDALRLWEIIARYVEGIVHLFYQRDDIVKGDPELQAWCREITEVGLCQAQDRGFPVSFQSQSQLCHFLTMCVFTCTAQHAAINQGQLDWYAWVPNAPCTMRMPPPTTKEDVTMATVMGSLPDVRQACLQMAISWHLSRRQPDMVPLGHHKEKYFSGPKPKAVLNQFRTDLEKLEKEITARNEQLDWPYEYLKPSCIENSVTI
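Hydroperoxide product was detected by ferrous iron/xylenol orange as the 573 to 405 nm absorbance ratio. Arachidonic acid at 40 uM (final) was turned over for 30 min at room temperature by 150 nM human 12hLO, pH 7.0 Hepes buffer, after 15 min compound preincubation.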
JMJD2A Tudor = qHTS Assay for Inhibitors of JMJD2A-Tudor Domain. Lysine-specific demethylase 4A (Homo sapiens), O75164. 390,000 tested, 4.4% active. Potency, µM (titrated, usually from 114 µM), without a hit: at the highest dose activity change, negative = inhibition, usual class: inhibitors. AID 504339, 2011. AlphaScreen JMJD2A-Tudor / H3K4me3 peptide binding; further: on the % scale 0 is the no-effect control and ±100 the full control effect; nearly all actives have a fitted effect of over 50% in size
* = called active by the depositor; ? = inconclusive; . = no result shown; ! = a repeat was not active; [ ] = dose if it differs, or a comment. An excerpt weighted towards active compounds, which were near 8.7% of everything screened. The call rests on the fitted dose curve; in most records, active means well fitted curve in the direction sought with a large enough effect; inconclusive means small, poorly fitted or top-dose-only effect, or another doubt; inactive means no such curve, though single readings can be large; an effect the other way counts as inactive or inconclusive. Potency means the concentration at half of the fitted maximal effect.

SMILES | BAZ2B block | Sfp PPTase inh | HP1b binding inh | G9a block | 12-LOX inh | JMJD2A Tudor
Cc1cccc(C)c1OCC(=O)N=Nc1c(O)[nH]c2ccc(Br)cc12 | -5% | 9% | 18% | -38%[59 µM] | 3% | -22%
CCOc1cc(/C=C/C(=O)c2ccc(C)cc2)cc(Cl)c1O | . | . | . | . | 22µM* | .
Cc1ccc(C(C)C)c(OCC(=O)NNC(=O)Nc2ccccc2)c1 | . | . | 4% | . | 185% | -25%
Cc1n[nH]c(C)c1Sc1ccccc1N=Cc1cc([N+](=O)[O-])ccc1O | 4% | -5% | . | 10µM* | . | .
CCOC(=O)c1c(-c2ccc(OCC)cc2)csc1NC(=O)CCN1C(=O)c2ccccc2C1=O | -9% | -3% | . | -3%[59 µM] | . | .
COc1ccc(C(=O)N[C@@H]2CCC[C@@H]2C(=O)N(C)C)cc1 | . | . | . | . | 3% | .
O=C1OC(c2ccccc2)(c2ccccc2)c2ccccc21 | . | . | 40%[57 µM] | . | -8% | 50%
OC(c1ccccc1)(c1nc(-c2cccc3cccnc23)cs1)C(F)(F)F (centres undefined) | . | . | . | . | -18% | .
COc1ccc(C(=O)NC(=S)Nc2cc(C)ccn2)cc1[N+](=O)[O-] | -31% | -9% | 37% | 2.8µM* | -6% | -13%
CSc1nsc(/C=C/Nc2ccc(O)cc2C)c1C#N | 40µM* | -78% | -34% | 7.9µM* | 35µM* | 50µM*
CCC1Oc2ccc(NC(=O)c3ccc([N+](=O)[O-])cc3)cc2CN(C(C)CC)C1=O (centres undefined) | . | . | . | . | -6% | .
CCCCc1ccc(-c2csc(-c3nc(-c4ccc(C)cc4)c(C)s3)n2)cc1 | . | . | . | . | 12% | .
CCn1c(C)[n+](CC)c2ccc(S(=O)(=O)N(C)C)cc21 | ? | 10% | 24% | 45µM* | ? | 0%
COc1cc(OC)c(N(C)S(=O)(=O)c2cccc(C(=O)NCc3cccs3)c2)cc1Cl | . | . | . | . | 10µM* | .
CCC(CC)c1nnc(NC(=O)C2CC(=O)N(C3CCCC3)C2)s1 (centres undefined) | 3% | 50µM* | -13% | 11µM* | ? | -4%
CC(SCc1cn2cc(Cl)ccc2n1)C(=O)O (centres undefined) | -24% | -1% | 0% | ? | 2% | 50µM*
CCN1C(=O)/C(=C2/C(=O)N3c4c(cc(OC(C)=O)cc42)C(C)=CC3(C)C)SC1=S | 2µM* | 7% | ? | 2.8µM* | -8% | ?
Cc1ccc2nc(-c3ccc(NC(=O)CN4C(=O)c5ccccc5C4=O)cc3)sc2c1 | 11% | -5% | 35% | -18%[59 µM] | -25% | -9%
COc1ccc(-c2ocnc2C(=O)Nc2ccccc2C)cc1 | . | . | . | . | -1% | .
O=C(Nc1ccc2nc3ccccc3nc2c1)c1ccc(Br)cc1 | -1% | -10% | 32% | 8.9µM* | 4% | -8%
Cc1ccc(Sc2cc(C)c3cccc(C(C)C)c3n2)cc1 | . | . | . | . | 20% | .
CCC(C)NC(=S)N1CCN(C)CC1 (centres undefined) | -25% | -18% | ? | 40µM* | ? | ?
N#Cc1ccc(/C=C/C(=O)N2CCC(c3nc4ccccc4o3)CC2)cc1 | . | . | . | . | 25% | .
CC(C)n1nnnc1C(c1ccc(F)cc1)N1CCN(C2CCCC2)CC1 (centres undefined) | ? | -9% | 51% | 79µM* | ? | -21%[11.4 µM]
COC(=O)c1cc(=O)n(Cc2cccs2)c(=Nc2ccc(F)cc2)s1 | ? | 1% | -16% | . | -8% | -26%
SMILES | BAZ2B block | Sfp PPTase inh | HP1b binding inh | G9a block | 12-LOX inh | JMJD2A Tudor
CCn1c(C)nc2cc(C(=O)N/N=C/c3cccc(O)c3O)ccc21 | 79µM* | 6% | 31% | -32% | -3% | 79µM*
COC(=O)c1ccc(NC(=S)NNC(=O)CC(C)C)cc1 | -1% | 45µM* | -12% | 10µM* | -17% | -23%
COc1ccccc1-c1ccc(OCCCN2CCC(C(O)(c3ccccc3)c3ccccc3)CC2)cc1 | . | . | . | . | 40µM* | .
Cc1ccc2cc(CN(C(=O)c3ccco3)c3ccccc3)c(=O)[nH]c2c1 | 3% | 28µM* | 17% | ? | 0% | -11%
CCc1ccc(C(=O)CSC2=C(C#N)C(c3ccco3)C(C(C)=O)=C(C)N2)cc1 (centres undefined) | -3%[57.1 µM] | 56µM* | 49% | 40µM* | . | -10%
O=C(/C=C/c1cccs1)Nc1scc(-c2ccccc2)c1C(=O)O | . | 32µM* | ? | 32µM* | 45µM* | 7.1µM*
COc1cc2nc(CN3CCC(Cc4ccccc4)CC3)[nH]c(=O)c2cc1OC | 0% | 10% | 12% | 13% | 12% | -17%
CN(Cc1ccccc1)C(=O)c1ccco1 | -17% | 9% | 39% | -23% | 7% | -12%
CCOc1ccc2c(c1)-c1c(ssc1=S)C(C)(C)N2 | 10µM* | -28% | ? | 10µM* | . | 25µM*
COCC1CN(C(=O)c2ccc(C)s2)CC12CCOCC2 (centres undefined) | . | . | . | . | 47% | .
CC(C)(C)NC(=O)C(c1ccc(F)cc1)N(CCc1ccccc1)C(=O)c1ccn[nH]1 (centres undefined) | -18% | 9% | -17% | 25%[12.7 µM] | 0% | 28µM*
CCOC(=O)c1sc2cc([N+](=O)[O-])cc(SCCO)c2c1N | -10% | -7% | 4% | 7%[59 µM] | 1% | -6%
O=c1c2ccccc2oc2ccc(NCCCn3ccnc3)cc12 | 50µM* | 10% | 39% | . | 16% | ?
Cc1ccc(NC(NC(=O)c2ccccc2C)C(Cl)(Cl)Cl)c(C)c1 (centres undefined) | . | . | . | . | 1% | .
COc1ccc(S(=O)(=O)Oc2ccc3c(c2)O/C(=C\c2cccnc2)C3=O)cc1 | ? | -5% | -24% | 40µM* | -6% | ?
COc1cc2c(=O)n(Cc3ccco3)c(=O)n(CC(=O)c3ccc(Br)cc3)c2cc1OC | -3% | -43% | 24% | 2%[12.7 µM] | 0% | -16%
CCCCNc1ncc(C(=O)O)c(COC)n1 | . | . | . | . | 6% | .
COc1ccccc1C(=O)NC(=S)Nc1ccc(Cc2ccncc2)cc1 | ? | ? | 14% | 32µM* | ? | -27%
COc1ccccc1C1CC(=O)Oc2cc(C)c(Cl)cc21 (centres undefined) | . | -22% | 78% | 63% | 40µM* | 25%
COCCCN1CN(S(=O)(=O)c2cccs2)c2nc3ccccc3nc21 | -6% | 3% | 24% | 13µM* | 3% | -14%
Nc1nc(=S)c2ncn(C3CCCCC3)c2[nH]1 | . | . | 15%[57 µM] | . | 50µM* | ?
O=C(CSc1nnc(NC(=O)c2c(F)cccc2F)s1)NCC1CCCO1 (centres undefined) | 11% | . | 42% | 20µM* | -4% | -1%
COc1ccccc1CCC(=O)Nc1ccc(S(=O)(=O)Nc2cc(C)nc(C)n2)cc1 | 6% | . | 22% | 50µM* | ? | -7%

Compound activity deposited in PubChem BioAssay by National Center for Advancing Translational Sciences (NCATS).
